According to PubChem BioAssay (Tox21):
Records with an inconclusive call do not appear. Unmarked numbers belong to inactive results. Active and inactive are the calls of the source. The call rests on the fitted dose curve; in most records, active means well fitted cell-killing curve with a large enough effect in the repeat runs; inconclusive means weak or mixed curves, or effect the other way; inactive means no such curve, though single readings can be large or run the other way. Positions of bridges follow the written chain, without caps; N, C: chain ends. Non-standard residues stand in square brackets, D forms with d. Residues, ends and D or L forms follow the SMILES beside them. hArg = N=C(N)NCCCC[C@H](N)C(=O)O; Mpa = O=C(O)CCS

Assay: qHTS assay for identifying genotoxic compounds that show differential cytotoxicity against isogenic chicken DT40 cell lines with known DNA damage response pathways - Rev3 mutant cell line (AID 743014); further: nearly all actives have a fitted effect of over 55% in size
Settings: chicken DT40 Rev3-/- viability, CellTiter-Glo, 40 h; series mostly up to 68.4 µM; activity, negative = cytotoxicity: at the top concentration
Excerpt: National Center for Advancing Translational Sciences [NCATS]
NIH Chemical Genomics Center [NCGC]
U.S. Environmental Protection Agency [EPA]
National Institutes of Environmental Health Sciences [NIEHS]
National Toxicology Program [NTP]
U.S. Food and Drug Administration [FDA]
DNA repair pathways play a critical role in cellular homeostasis by repairing DNA damage induced by endogenous processes and xenobiotics. Isogenic chicken DT40 cell lines deficient in different DNA repair pathways can be used to identify genotoxic compounds and aid in characterizing the nature of the DNA damage induced. Two DNA repair-deficient cell lines with disrupted genes, Rad54/Ku70 or Rev3, were used to screen the Tox21 10K compound library. Possible genotoxicity was based on the presence of a significant increase in cytotoxicity in one or more of the DNA repair-deficient cell lines compared to that observed in the parental DNA repair-proficient cell line. CellTiter Glo viability assay (Promega, Madison, WI) was used to measure cell viability in these cells after compound treatment. This assay includes the data from the Rev3 mutant cell line.
Tox21 Assay Protocol Summary:
300 DT40 mutant cells in 5 uL/well were dispensed into white, solid-bottom 1536-well plates using a Multidrop Combi (ThermoFisher Scientific, Waltham, MA) dispenser. After the assay plates were incubated at 37 C/5% CO2 for approximately 0.5 hour, 23 nL of compounds dissolved in DMSO, positive controls or DMSO only was transferred into the assay plate by a pintool work station (Kalypsys, San Diego, CA). The assay plates were incubated at 37 C/5% CO2 for 40 hours. After 5 uL per well of CellTiter-Glo reagent was added into each well of the assay plates, the plates were incubated for 30 min at room temperature and the luminescence intensity of the plates was measured using a ViewLux (PerkinElmer, Shelton, CT) plate reader.
On the % scale 0 is the no-effect control and ±100 the full control effect; potency means the concentration at half of the fitted maximal effect.

Structure (SMILES)	Potency	activity, negative = cytotoxicity
CC1(C)Oc2ccc(C#N)cc2[C@@H](N2CCCC2=O)[C@@H]1O	inactive	–
[O]=[Mo](=[O])=[O]	–	7.94% [at 31.4 µM]
Nc1nnnn1-c1ccccc1	–	-5.37%
CN(C)CC/C=C1/c2ccccc2COc2ccc(CC(=O)O)cc21	–	0.452%
CC(C)C1OCCN1CCOC(=O)NCCCCCCNC(=O)OCCN1CCOC1C(C)C (stereo not given)	–	-11.2%
CC(=O)OCC(=O)Nc1cc(C#N)cc(NC(=O)COC(C)=O)c1Cl	–	5.76%
C/C=C(\C)C(C)=O	–	-14.7%
CSc1cnccn1	–	5.73%
CCC(C)C(C)=O (stereo not given)	–	5.58%
CCCc1ccc(O)cc1	–	3.48%
CCC/C=C(\C=O)CC	–	-24.8%
C=CCCCCCCCCC(=O)OCCCC	–	0.543%
N#CCC(=O)NN	–	-4.91%
COP(=O)(O)OP(=O)(O)OC	–	-1.1%
O=C(O)CCCCCC(=O)O	–	5% [at 95 µM]
CC/C(C)=N\O[Si](C)(O/N=C(\C)CC)O/N=C(\C)CC	–	-15.6% [at 95 µM]
CCC(=O)c1c(O)cc(O)cc1O	–	2.82%
CCCC(CC)c1ccccc1 (stereo not given)	–	-2.22%
Fc1ccccc1	–	12.7% [at 95 µM]
C/C(CC(C)C)=N\O	–	-13.3%

Structure (SMILES)	Potency	activity, negative = cytotoxicity
COC(=O)/C=C\C(=O)O	–	-10.8%
CC(O)CC(C)O (stereo not given)	–	2.26%
NCC1(Cc2noc(=O)[nH]2)CCCCC1	–	-17.7%
N[C@@H](CSCCCO)C(=O)O	–	5.73%
O=C(O)c1cc2ccccc2nc1C(=O)O	–	-8.52%
CCCC(=O)Nc1ccc(OCC(O)CNC(C)C)c(C(C)=O)c1 (stereo not given)	–	11.6% [at 31.4 µM]
O=C(Cn1ccnc1[N+](=O)[O-])NCc1ccccc1	–	5.82%
O=C=NCC1CCCC(CN=C=O)C1 (stereo not given)	–	-22.3%
CN(C)C(C)(C)CO	–	7.07%
CCOCCOCC	–	-23.1% [at 95 µM]
Cc1cc(-c2ccccc2)nnc1NCCN1CCOCC1	–	1.24%
O=C(O)CONC(=O)c1ccccc1	–	-17%
C/C=C(\C)C(=O)OCCc1ccccc1	–	-25.9%
CC1=C(O)C(=O)C(C)O1 (stereo not given)	–	3.53% [at 95 µM]
CCCCCCCCCOC(=O)CCCCC(=O)OCCCCCCC	–	2.92%
CC(=O)OC(C)=O	–	6.36% [at 95 µM]
NC(=O)[C@@H]1CSSCCC(=O)N[C@@H](CCCCN=C(N)N)C(=O)NCC(=O)N[C@@H](CC(=O)O)C(=O)N[C@@H](Cc2c[nH]c3ccccc23)C(=O)N2CCC[C@H]2C(=O)N1 ([Mpa][hArg]GDWPC-NH2; disulfide 1-7)	–	17.2%
O=C(O)CNC(=O)CNC(=O)CNC(=O)CSC(=O)c1ccccc1	–	3.15%
CCOC(CN1CCN(CC(C)C(=O)c2ccccc2)CC1)c1ccccc1 (stereo not given)	13.3 µM (active)	–
CC(C)OC(=O)CCC(=O)OC(C)C	–	-27.8%
